Compound activity deposited in PubChem BioAssay by National Center for Advancing Translational Sciences (NCATS).
Hits are enriched below; roughly 6% of the tested compounds scored in any of these assays.
D1 PAM = potentiators of human D1 dopamine receptor. P21728. HEK293 TREx D1 cells, calcium flux, dopamine EC20 potentiation. potentiation, % at 10 µM. hit rate 0.036% among 360,000. AID 504651; in the data active = potentiation above about 30%; also: 0% is about no effect
D1 agonist = agonists of human D1 dopamine receptor. HEK293 T-REx D1 cells, calcium flux, agonist mode. AID 504660. activation, % at 2 µM. P21728. hit rate 1% among 360,000; in the data active = activation above about 30%; also: 0% is about no effect
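Inducible HEK293 T-REx D1 cells, force-coupled to calcium signalling, were plated at 4000 cells/well with tetracycline and held overnight at 30 C. After no-wash calcium dye loading, compound-evoked calcium rise over 180 s flagged agonists.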
DRD3 antagonist = antagonists of human D3 dopamine receptor; P35462; D3R cells, DiscoveRx beta-arrestin luminescence, antagonist mode; hits give low values; max response, negative = inhibition, %; hit rate 2.5% among 360,000; in the data active = max response below about -50%; inconclusive = no clear call, values can overlap the other calls; also: % is scaled to controls: 0 for no effect and ±100 for the full control effect
Target sequence (P35462 whole entry, looked up): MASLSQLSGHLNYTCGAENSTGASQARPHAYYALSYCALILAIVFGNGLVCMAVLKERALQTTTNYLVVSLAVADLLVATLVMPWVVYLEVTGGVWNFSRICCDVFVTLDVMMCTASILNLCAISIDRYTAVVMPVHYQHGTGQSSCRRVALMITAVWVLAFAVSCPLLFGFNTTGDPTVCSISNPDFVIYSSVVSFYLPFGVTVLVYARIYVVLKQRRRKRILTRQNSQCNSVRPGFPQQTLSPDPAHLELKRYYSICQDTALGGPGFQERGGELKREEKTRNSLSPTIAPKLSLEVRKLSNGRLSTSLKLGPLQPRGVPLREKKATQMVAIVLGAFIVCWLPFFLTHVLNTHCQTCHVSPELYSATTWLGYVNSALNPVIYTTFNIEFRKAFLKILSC
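Cells expressing the human receptor were seeded at 1500 cells/well, incubated overnight at 37 degrees C in 5% CO2, then exposed to library compounds with dopamine controls for 90 minutes at 37 degrees C before luminescent detection.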
D1 antagonist = antagonists of human D1 dopamine receptor; P21728; HEK293 TREx D1 cells, calcium flux, dopamine EC80; hits give low values; activity change, negative = inhibition, % at 10 µM; hit rate 3.2% among 360,000; AID 504652; in the data active = activity change below about -30%; also: % is scaled to controls: 0 for no effect and ±100 for the full control effect
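Inducible Hek293 Trex D1 cells (tetracycline, overnight, 30 C). Calcium dye 30–90 min RT. Antagonist mode: EC80 dopamine added after 180 s compound read.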
DRD3 agonist = agonists of human D3 dopamine receptor | P35462 | D3R DiscoveRx beta-arrestin cells, luminescence, 90 min | max activation, % | hit rate 0.58% among 410,000 | AID 652048; in the data active = max activation above about 30%; also: 0% is about no effect
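Agonist-mode cell screen: cells plated at 1500/well and incubated overnight at 37 °C, then exposed to library compounds for 90 min at 37 °C. Detection reagent was added for 30–60 min at room temperature, and luminescence was read.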
Numbers without * were called inactive; ? = inconclusive; . = no result shown; ! = repeats disagree.

SMILES | D1 PAM | D1 agonist | DRD3 antagonist | D1 antagonist | DRD3 agonist
Cc1ccc(C2=NO[C@@](CC(=O)O)(C(=O)Nc3ccc4c(c3)OCCO4)C2)cc1 | -4 | 3 | 0 | -3 | 95*
C=CCn1ccc(=NC=C(C#N)C#N)c2ccccc21 | -12 | 31* | 7 | -6 | 6
O=C(NCc1ccc(F)cc1)C1CCCN(c2ncnc3onc(-c4ccc(F)cc4)c23)C1 (configuration not stated) | 0 | 9 | . | -7 | -10
Cc1cc2c(s1)c1cnn(Cc3cccc(C)c3F)c(=O)c1n2C | -1 | 5 | . | 4 | .
O=C(NC1CC1)c1ccc(S(=O)(=O)NC2CCCCCC2)cc1 | -5 | 5 | 16 | -18 | 17
O=C(Nc1ccc([N+](=O)[O-])cc1)Nc1cnccn1 | -9 | 16 | -12 | -32* | -5
COc1cccc(CNC(=O)c2oc3ccc4c(c3c2C)C(=O)CC(C)(C)O4)c1OC | 0 | 2 | . | -12 | 0
CCn1nc(NC(=O)COC)c2cc3cccc(C)c3nc21 | -4 | 3 | 15 | -81* | 4
CC(SCc1cc(=O)n2c([nH]c3ccccc32)c1C#N)C(=O)O (configuration not stated) | -4 | 3 | -15 | -32* | -1
CCOc1cc2[nH]c(=S)n(CCCN3CCOCC3)c(=O)c2cc1OCC | -3 | 1 | -71* | 11 | -55
CCC1(c2ccc(OC)cc2)NC(=O)N(CC(=O)N2CCc3ccccc32)C1=O (configuration not stated) | -5 | 39* | 18 | 6 | 3
COc1ccc(CNc2nc(-c3cccnc3)nn2S(C)(=O)=O)cc1 | -2 | 4 | -5 | -31* | 5
COc1ccccc1CNC(=O)OCc1nccnc1C(=O)Nc1ccc(Br)cn1 | -1 | 1 | 13 | -35* | -5
O=C(Nc1ccc(F)cc1)Nc1nnc([C@@H]2C[C@H](O)[C@@H](CO)O2)s1 | . | . | -4 | . | 62*
COc1ccc(S(=O)(=O)Oc2ccc3c(c2)O/C(=C\c2cccnc2)C3=O)cc1 | -4 | 2 | 11 | -24 | 20
CCn1cc2nc(SCc3cccc(C(F)(F)F)c3)n(Cc3ccc(C)cc3)c(=O)c2n1 | 4 | 4 | . | -6 | 1
COC(=O)C1=NN(C(=O)c2ccc(Br)cc2)C(O)(C(C)(C)C)C1 (configuration not stated) | 1 | 32* | -25 | -5 | -11
COc1ccc(S(=O)(=O)Oc2ccc3ccccc3c2)cc1 | -12 | 13 | -12 | -39* | -9
CCOCCCNC(=O)CCCn1nc(C)n2c(cc3sccc32)c1=O | -7 | -1 | -3 | -39* | 1
Cc1ccc(-c2cn3nc(N4CCCC(C(=O)NCc5ccc(F)cc5)C4)sc3n2)cc1 (configuration not stated) | -4 | 0 | . | -2 | -10
Cn1c(=O)n(Cc2ccc(Cl)cc2)c2ccccc21 | -5 | -3 | 2 | -33* | -7
CCOc1ccc(NC(=O)COc2ccc(-n3cnnn3)cc2)cc1 | -4 | -1 | 5 | -13 | 6
Cc1cccc([C@@H]2[C@@H]3C(=O)N(Cc4ccccc4)C(=O)[C@@H]3[C@]3(Cc4ccccc4)C(=O)N(c4cccc(Cl)c4)C(=O)N23)c1 | -2 | 4 | -20 | 2 | 6
CCOc1ccc(N=C2NC(=O)S/C2=C\c2ccc(N(C)C)cc2)cc1 | -4 | 81* | -69* | 1 | -11
S=c1[nH]nc(Nc2cccc3ccccc23)s1 | 3 | 2 | -8 | -33* | 2
SMILES | D1 PAM | D1 agonist | DRD3 antagonist | D1 antagonist | DRD3 agonist
CC(O)[C@@H]1NC(=O)[C@H](CCCCN)NC(=O)[C@@H](Cc2c[nH]c3ccccc23)NC(=O)[C@H](Cc2ccccc2)NC(=O)[C@@H](NC(=O)[C@H](N)Cc2ccccc2)CSSC[C@@H](C(=O)N[C@H](CO)[C@@H](C)O)NC1=O (some centres not stated) | . | . | . | . | 1
Cc1ccc(Sc2ncccc2[N+](=O)[O-])cc1 | -3 | 6 | 3 | -17 | -6
O=C(c1ccco1)N1CCN(CCOc2ccc(F)cc2)CC1 | 1 | 7 | -11 | 2 | 20
CCOC(=O)C(CN1CCCC1)c1ccccc1 (configuration not stated) | -2 | 1 | -1 | -4 | -30
CC(C)c1ccc(NC(=O)CSC2=Nc3ccccc3C3=NC(CC(=O)NCc4ccco4)C(=O)N23)cc1 (configuration not stated) | -1 | 1 | . | 15 | -11
Cc1cc(SCC(=O)Nc2ccc(O)cc2)n2ncc(-c3ccccc3)c2n1 | -5 | 2 | 10 | -16 | 15
CSc1ccccc1NC(=O)c1ccc(CN2CCOCC2)cc1 | 12 | 3 | -24 | 0 | 11
Cc1oc(-c2cccc(Cl)c2)nc1CN1CCC(C(=O)NCc2ccc(F)cc2)CC1 | -3 | 54* | . | -17 | -16
